Compound activity deposited in PubChem BioAssay by National Center for Advancing Translational Sciences (NCATS).
CHX counter: counter-screen for Shiga toxin inhibitors: cycloheximide protein synthesis inhibition; cell reporter, cycloheximide protein synthesis inhibition counterscreen; max response, %; 300,000 tested, 12% active; AID 2314; in the data active means max response mostly above about 13%, no sharp cut-off; inactive means mostly below about 14%; further: read at 38.3 µM for the half of the compounds with a filed dose; 0% is about no effect
Shiga inhibitor: blocks Shiga toxin action in Vero cells; Vero cells, Shiga toxin protein synthesis inhibition reporter; inhibition, % at 38.7 µM; 290,000 tested, 9.2% active; in the data active means inhibition mostly above about 28%, no sharp cut-off; inactive means mostly below about 43%; further: 0% is about no effect
NS1 function inh: inhibitors of influenza NS1 protein function. AID 2326. Potency, µM (top dose mostly 46.1 µM), for the others: top-dose activity, positive = more growth. 270,000 tested, 0.4% active; calls by dose curve; further: potency means the concentration at half of the fitted maximal effect; actives are rising curves; nearly all actives have a fitted effect of over 50% in size
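Growth recovery, yeast-based: influenza A NS1 expressed in S. cerevisiae causes slow growth, and suppressors are detected by OD600. The parent strain without NS1 is used as positive control.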
Pf growth 48h: P. falciparum growth inhibition at 48 hours (one generation); P. falciparum luciferase growth in erythrocytes, 48 h; Potency, µM (series often up to 28.7 µM), for the others: top-dose activity change, negative = inhibition, hits mostly inhibitors; 310,000 tested, 5.9% active; AID 504832; further: potency means the concentration at half of the fitted maximal effect; on the % scale 0 is the no-effect control and ±100 the full control effect
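Firefly luciferase activity from engineered P. falciparum reports growth; inhibitors lower the luminescent signal. Cultures contained 2% hematocrit erythrocytes at 0.1% final parasitemia.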
Sm TGR inh: S. mansoni TGR enzyme inhibition. Q962Y6. purified TGR, DTNB reduction, TNB absorbance 405 nm. 360,000 tested, 3% active. Potency, µM (doses to about 114 µM), inactives show at the top dose activity change, negative = inhibition, hits mostly inhibitors; further: potency means the concentration at half of the fitted maximal effect; on the % scale 0 is the no-effect control and ±100 the full control effect; nearly all actives have a fitted effect of over 60% in size
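Kinetic colorimetric format: TGR-catalysed, NADPH-driven DTNB reduction monitored via TNB absorbance. Enzyme dispensed at 20 nM; compound exposure 15 min at room temperature before reaction start.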
Pf growth 96h: P. falciparum growth inhibition at 96 hours. Potency, µM (series often up to 28.7 µM), inactives show at the highest dose activity change, negative = inhibition, hits mostly inhibitors. P. falciparum luciferase reporter growth, 96 h. 320,000 tested, 6.9% active; further: potency means the concentration at half of the fitted maximal effect; on the % scale 0 is the no-effect control and ±100 the full control effect
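96 h incubation, 37 C, 5% CO2, of luciferase-reporter P. falciparum-infected RBCs (2% hematocrit, 0.05% parasitemia final) with test compounds; endpoint luminescence.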
Numbers without * were called inactive; i = inactive; ? = inconclusive; . = no result given; + = active, no number; [ ] = remark or other dose. In the library only some 21% were active in any assay of this set; here they are far more common. Unless noted, the call rests on the fitted dose curve; in most records, active means well fitted curve in the direction sought with a large enough effect; inconclusive means small, poorly fitted or top-dose-only effect, or another doubt; inactive means no such curve, though single readings can be large; an effect the other way counts as inactive or inconclusive.

SMILES	CHX counter	Shiga inhibitor	NS1 function inh	Pf growth 48h	Sm TGR inh	Pf growth 96h
O=C(NNC(=S)Nc1cccc(C(F)(F)F)c1)c1cccc(Cl)c1	11	0	-38%	-22%	0%	-57%
O=C(Nc1ccc(OC(F)F)c(Cl)c1)c1ccccn1	41*	94*	.	186%	-8%	i
CN1C(=O)C(=Cc2ccc(N3CCOCC3)c([N+](=O)[O-])c2)C(=O)N(C)C1=O	-2	13	9%	3%	.	0%
O=C(CSc1nnc(-c2ccccc2)c(-c2ccccc2)n1)Nc1ncc(Cl)cc1Cl	18*	34*	0%	10%	-1%	?
O=C(CSc1ncn[nH]1)NCCC(c1ccccc1)c1ccccc1	-3	-10	-1%	?	2%	10µM*
COc1cc(/C=N/NC(N)=O)ccc1OC(=O)c1cccs1	-2	-31	1%	14%	-1%	0%
Cc1ccc(C)c(NC(=O)C2CC(=O)N(C3CCCCC3)C2)c1 (stereo unspecified)	-4	17	0%	10%	4%	?
CN(C)S(=O)(=O)c1ccc(NC(=O)CCNC(=O)c2ccc([N+](=O)[O-])cc2)cc1	3	0	.	?	-2%	?
Cc1ccnc2nc(C(=O)OCC(=O)Nc3ccccc3C(C)(C)C)nn12	-8	-1	.	16%	-7%	30%
O=C(O)c1cccc(-c2ccc(/C=c3/sc4nc5ccccc5n4c3=O)o2)c1	44*	70*	8%	66%	-26%	30%
O=C(O)c1ccccc1-c1ccccc1C(=O)Nc1ccc2c(c1)Cc1ccccc1-2	.	.	5%	.	.	.
COc1ccc(CCNC(=O)CCn2c(=O)c3ccccc3n(Cc3ccccc3)c2=O)cc1OC	.	.	.	.	0%	.
Cc1c(C)c2ccc(O[C@@H]3O[C@H](CO)[C@H](O)[C@H](O)[C@H]3O)cc2oc1=O	8	-14	5%	19%	-2%	28%
O=C(COc1ccc2ccccc2c1Br)Nc1ccncc1	28*	74*	-12%	-9%	-10%	32%
CCOC(=O)c1ccc2ncc3c(-c4ccccc4)nn(-c4ccc(F)c(Cl)c4)c3c2c1	.	.	.	.	3%	.
Cc1cc(C(=O)Nc2ccccc2)nn1C(C)(C)C	43*	67*	-38%	207%	17%	315%
CCCN(CCC)S(=O)(=O)c1ccc(C(=O)Nc2nnc(COC)o2)cc1	10	-6	.	15µM*	0%	-1%
Cc1cc(C)n(-c2nc(N(C)C)nc(N3CCOCC3)n2)n1	-2	-15	1%	.	3%	-9%
CCc1nnc(NS(=O)(=O)c2ccc(N/C=C/C(=O)c3ccc(C)cc3)cc2)s1	39*	93*	1%	20%	0%	-11%
O=C(Oc1ccc(/C=N/O)cc1)c1ccccc1	23*	58	-96%	.	-19%[11.4 µM]	-19%
CCCc1cc(NC(=O)CCl)n(-c2ccccc2)n1	11	-6	1%	?	10µM*	?
Oc1ccc2oc3c(c2c1/C=N/n1cnnc1)CCCC3	17	26	-2%	-7%	-5%	?
CCNC(=O)CC1C(=O)N(c2ccccc2)C(=O)N1CCc1ccc(OC)cc1 (stereo unspecified)	1	22	-3%	28%	6%	12µM*
CCCC(=O)N1CCN(c2ccc(NC(=S)NC(=O)CC)cc2)CC1	1	-14	-20%	-6%	-4%	142%
O=C(NCc1ccc(Cl)s1)C1CCC(=O)N(CCc2cccc(F)c2)C1 (stereo unspecified)	1	-7	3%	15%	4%	0%
SMILES	CHX counter	Shiga inhibitor	NS1 function inh	Pf growth 48h	Sm TGR inh	Pf growth 96h
Cc1cccc(N2CCN(C(=O)c3cccc(-n4c(C)nc5cccnc54)c3)CC2)c1C	.	.	.	.	-5%	.
CCN1CCN(C(=O)Cc2coc3ccc4ccccc4c23)CC1	1	-8	6%	-6%	-13%	.
COCCN1C(=O)NC(=O)/C(=C\c2ccc(F)cc2)C1=O	-2	27	9%	5%	?	25%
O=C(N/N=C/c1ccc(O)c([N+](=O)[O-])c1)c1ccncc1	1	-11	5%	19%	-5%	2%
CSc1ccc(Cl)c(C(=O)Nc2ccc(C)cn2)c1	25*	36	-2%	24%	.	2%
Cc1ccc(NC(=O)c2ccc3nccnc3c2)c(C)c1	23*	31*	0%	69%	56µM*	-24%
CSCCC1NC(=O)N(CC(=O)Nc2ccc(-c3ccccc3)cc2)C1=O (stereo unspecified)	21*	66*	-1%	54%	1%	58%
CC(C)N=C1NN=C(c2cccs2)CS1	35*	54*	.	450%	0%	102%
